“And” between values parts separate entries of the source, which are not always exact repeats. Equal values may be shown once. Screen size: about 5,500 compounds; about 2,000 (36%) were called active. About 18% were inconclusive and are not listed. Rule as the data show it: active = normalized growth mostly below about 0.91 (no sharp cut-off); inconclusive = no clear call, values can overlap the other calls; inactive = mostly above about 0.92. This is one part of the list.
Assay: chemical genetic growth profiling, strain panel (AID 1159580);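 also: tested at 20 µM; growth read once vehicle control cultures reached saturation at 30 °C; 1 = growth at the plate median or of vehicle wells; lower values mean less growth of the strain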
Settings: growth OD

Measured: normalized growth

OCCN1CCN(CCCN2c3ccccc3Sc3ccc(C(F)(F)F)cc32)CC1
inactive: S. cerevisiae deletion strains, locus YJR075W, strain HOC1, stronger effect = lower value 0.939 and 0.985 | S. cerevisiae deletion strains, locus YKL009W, strain mrt4, stronger effect = lower value 0.926 | S. cerevisiae deletion strains, locus YKL068W, stronger effect = lower value 0.987 | S. cerevisiae deletion strains, locus YKL085W, strain MDH1 (second series), stronger effect = lower value 0.981 | S. cerevisiae deletion strains, locus YKL085W, strain MDH1, stronger effect = lower value 0.981 | S. cerevisiae deletion strains, locus YKL160W, strain elf1, stronger effect = lower value 0.907 | S. cerevisiae deletion strains, locus YKL190W, strain CNB1, stronger effect = lower value 0.975 | S. cerevisiae deletion strains, locus YKR026C, strain gcn3, stronger effect = lower value 0.998 | S. cerevisiae deletion strains, locus YKR091W, strain srl3, stronger effect = lower value 0.976 | S. cerevisiae deletion strains, locus YLL001W, strain dnm1, stronger effect = lower value 0.983 | S. cerevisiae deletion strains, locus YLL026W, stronger effect = lower value 0.968 | S. cerevisiae deletion strains, locus YLL041C, strain sdh2, stronger effect = lower value 0.968 | S. cerevisiae deletion strains, locus YLR027C, strain aat2, stronger effect = lower value 0.951 | S. cerevisiae deletion strains, locus YLR058C, strain SHM2, stronger effect = lower value 0.976 | S. cerevisiae deletion strains, locus YLR102C, strain apc9, stronger effect = lower value 0.995 | S. cerevisiae deletion strains, locus YLR221C, strain rsa3, stronger effect = lower value 0.975 | S. cerevisiae deletion strains, locus YLR258W, strain gsy2, stronger effect = lower value 0.949 | S. cerevisiae deletion strains, locus YLR262C, strain YPT6 (second series), stronger effect = lower value 1.04 | S. cerevisiae deletion strains, locus YLR268W, strain sec22, stronger effect = lower value 0.901 | S. cerevisiae deletion strains, locus YLR320W, strain mms22, stronger effect = lower value 0.999 | S. cerevisiae deletion strains, locus YLR330W, strain CHS5, stronger effect = lower value 1.03 | S. cerevisiae deletion strains, locus YLR357W, strain rsc2, stronger effect = lower value 0.984 | S. cerevisiae deletion strains, locus YLR370C, strain arc18, stronger effect = lower value 0.952 | S. cerevisiae deletion strains, locus YLR371W, strain rom2, stronger effect = lower value 0.983 | S. cerevisiae deletion strains, locus YLR384C, strain iki3, stronger effect = lower value 0.981 | S. cerevisiae deletion strains, locus YML016C, strain PPZ1, stronger effect = lower value 0.994 | S. cerevisiae deletion strains, locus YML032C, strain rad52, stronger effect = lower value 0.926 | S. cerevisiae deletion strains, locus YML120C, strain ndi1, stronger effect = lower value 0.995 | S. cerevisiae deletion strains, locus YML124C, strain tub3, stronger effect = lower value 1 | S. cerevisiae deletion strains, locus YMR078C, strain ctf18, stronger effect = lower value 0.986 | S. cerevisiae deletion strains, locus YMR125W, strain sto1, stronger effect = lower value 0.957 | S. cerevisiae deletion strains, locus YMR129W, stronger effect = lower value 0.978 | S. cerevisiae deletion strains, locus YMR205C, strain PFK2, stronger effect = lower value 0.992 | S. cerevisiae deletion strains, locus YMR223W, strain ubp8, stronger effect = lower value 0.963 | S. cerevisiae deletion strains, locus YMR263W, strain SAP30, stronger effect = lower value 0.933 and 0.994 | S. cerevisiae deletion strains, locus YMR307W, strain GAS1, stronger effect = lower value 0.852 and 1.02 | S. cerevisiae deletion strains, locus YNL067W, strain RPL9B, stronger effect = lower value 0.921 | S. cerevisiae deletion strains, locus YNL071W, strain lat1, stronger effect = lower value 0.988 | S. cerevisiae deletion strains, locus YNL128W, strain TEP1, stronger effect = lower value 0.944 | S. cerevisiae deletion strains, locus YNL153C, strain GIM3, stronger effect = lower value 0.919 and 0.859 | S. cerevisiae deletion strains, locus YNL175C, strain NOP13, stronger effect = lower value 1.01 | S. cerevisiae deletion strains, locus YNL197C, strain WHI3, stronger effect = lower value 1.01 | S. cerevisiae deletion strains, locus YNL209W, strain ssb2, stronger effect = lower value 0.952 | S. cerevisiae deletion strains, locus YNL224C, strain SQS1, stronger effect = lower value 1.02 | S. cerevisiae deletion strains, locus YNL233W, strain BNI4, stronger effect = lower value 0.909 | S. cerevisiae deletion strains, locus YNL248C, strain rpa49, stronger effect = lower value 0.901 | S. cerevisiae deletion strains, locus YNL250W, strain rad50, stronger effect = lower value 0.989 | S. cerevisiae deletion strains, locus YNL271C, strain bni1, stronger effect = lower value 0.986 | S. cerevisiae deletion strains, locus YNL298W, strain CLA4, stronger effect = lower value 0.963 | S. cerevisiae deletion strains, locus YNL307C, strain MCK1, stronger effect = lower value 0.98 | S. cerevisiae deletion strains, locus YNL322C, strain KRE1 (second series), stronger effect = lower value 0.968 | S. cerevisiae deletion strains, locus YNL322C, strain KRE1, stronger effect = lower value 0.995 | S. cerevisiae deletion strains, locus YNR049C, strain mso1, stronger effect = lower value 0.984 | S. cerevisiae deletion strains, locus YNR052C, strain pop2, stronger effect = lower value 0.938 | S. cerevisiae deletion strains, locus YOL006C, strain TOP1, stronger effect = lower value 0.629 | S. cerevisiae deletion strains, locus YOL012C, strain htz1 1.6 | S. cerevisiae deletion strains, locus YOL147C, strain pex11, stronger effect = lower value 0.986 | S. cerevisiae deletion strains, locus YOR001W, strain rrp6, stronger effect = lower value 0.943 | S. cerevisiae deletion strains, locus YOR061W, strain CKA2, stronger effect = lower value 0.987 | S. cerevisiae deletion strains, locus YOR069W, strain VPS5, stronger effect = lower value 0.986 | S. cerevisiae deletion strains, locus YOR070C, strain gyp1, stronger effect = lower value 0.938 | S. cerevisiae deletion strains, locus YOR080W, strain dia2, stronger effect = lower value 0.989 | S. cerevisiae deletion strains, locus YOR083W, strain WHI5 (second series), stronger effect = lower value 0.886 | S. cerevisiae deletion strains, locus YOR136W, strain idh2, stronger effect = lower value 0.978 | S. cerevisiae deletion strains, locus YOR144C, strain elg1, stronger effect = lower value 0.999 | S. cerevisiae deletion strains, locus YOR184W, strain ser1, stronger effect = lower value 0.99 | S. cerevisiae deletion strains, locus YOR265W, strain rbl2, stronger effect = lower value 0.986 | S. cerevisiae deletion strains, locus YOR270C, strain vph1, stronger effect = lower value 0.788 | S. cerevisiae deletion strains, locus YOR290C, strain snf2, stronger effect = lower value 0.911 | S. cerevisiae deletion strains, locus YOR316C, strain cot1, stronger effect = lower value 0.991 | S. cerevisiae deletion strains, locus YPL055C, strain LGE1, stronger effect = lower value 0.902 and 0.943 | S. cerevisiae deletion strains, locus YPL078C, strain atp4, stronger effect = lower value 0.941 | S. cerevisiae deletion strains, locus YPL106C, strain sse1, stronger effect = lower value 0.988 | S. cerevisiae deletion strains, locus YPL240C, strain hsp82, stronger effect = lower value 0.984 | S. cerevisiae deletion strains, locus YPL241C, strain CIN2, stronger effect = lower value 0.997 | S. cerevisiae deletion strains, locus YPR119W, strain clb2, stronger effect = lower value 0.988 | S. cerevisiae deletion strains, locus YPR141C, strain kar3, stronger effect = lower value 0.985 | S. cerevisiae deletion strains, locus YPR167C, strain met16, stronger effect = lower value 0.984 | S. cerevisiae strains, strain wild type, stronger effect = lower value 0.949
active: S. cerevisiae deletion strains, locus YKR001C, strain vps1, stronger effect = lower value 0.864 | S. cerevisiae deletion strains, locus YLR039C, strain RIC1, stronger effect = lower value 1.48 [resistant] | S. cerevisiae deletion strains, locus YLR262C, strain YPT6, stronger effect = lower value 1.41 [resistant] | S. cerevisiae deletion strains, locus YLR342W, strain FKS1 (second series), stronger effect = lower value 0.723 | S. cerevisiae deletion strains, locus YLR342W, strain FKS1, stronger effect = lower value 0.807 | S. cerevisiae deletion strains, locus YLR418C, strain cdc73, stronger effect = lower value 0.76 | S. cerevisiae deletion strains, locus YMR058W, strain fet3, stronger effect = lower value 0.884 | S. cerevisiae deletion strains, locus YMR231W, strain pep5, stronger effect = lower value 0.0843 | S. cerevisiae deletion strains, locus YOR083W, strain WHI5, stronger effect = lower value 0.855 | S. cerevisiae deletion strains, locus YOR106W, strain vam3, stronger effect = lower value 0.644 | S. cerevisiae deletion strains, locus YPL051W, strain arl3, stronger effect = lower value 0.874 | S. cerevisiae deletion strains, locus YPR163C, strain tif3, stronger effect = lower value 0.89 | S. cerevisiae deletion strains, strain wtn01, stronger effect = lower value 0.887

From PubChem BioAssay AID1159580 (chemical genetic matrix, 2015)
